A short description of assay [1]: inhibitors of TNFa-induced NFkB p65 translocation, primary screen, imaging, HUVEC, MLSMR starter and 10KST1 sets (AID 438;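 active = inhibition above 20% together with a positive visual image hit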;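 note: compound added about 3h40 before a 20 min TNFalpha stimulation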;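 for inhibition: signal is the nuclear over cytoplasmic p65 intensity ratio per well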). As to conditions: HUVEC TNFa-induced p65 nuclear translocation; cell count: measured here: nuclei count (cytotoxicity indicator), at 2.08 µM; inhibition: at 2 µM, stronger effect = higher value, 0% TNFa-plus-vehicle, 100% no-TNFa wells.
Assay [2] in a line: inhibitors of mutant huntingtin aggregation, primary screen, imaging, exon1htt(103Q)mCFP cells, high-content imaging (AID 483;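 active = visual image review flags a hit and inhibition of aggregation exceeds 20%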;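 note: compound exposure lasted 3 days before fixation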;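 for nuclei count: percent of the per-plate median nuclei count of sample wells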). As to conditions: exon1htt(103Q)mCFP cell line, aggregate imaging, at 2 µM; inhibition of aggregation: stronger effect = higher value; nuclei count: measured here: cell count, toxicity.
The nature of assay [3]: inhibitors of E-selectin induction by TNFa, primary screen, imaging, HUVEC, immunofluorescence, MLSMR starter and 10KST1 sets (AID 487;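 active = visually confirmed hit in the image check and inhibition above 20%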;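 for inhibition: signal is fraction of cell area covered by stained E-selectin grains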;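 for nuclei count: 100% = median nuclei count of all wells on the same plate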). As to conditions: HUVEC TNFalpha-induced E-selectin immunofluorescence imaging, at 2 µM; inhibition: stronger effect = higher value; nuclei count: measured here: cell number, toxicity.
Assay [4] concerns the target Voltage-gated potassium channel subunit beta-2 (Rattus norvegicus) (UniProt P62483). The assay is described as follows: KvBeta enzyme negative modulators, primary screen, biochemical, NADPH fluorescence (AID 622;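 active = fluorescence slope higher than the sample average by over 3 SD, cut at about -0.22 in these data, passing the limit was not always enough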;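 note: slope of raw intensity against log time taken from 70 to 1610 s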). As to conditions: recombinant KvBeta, 4-cyanobenzaldehyde reduction, at 10 µM, stronger effect = higher value.
For assay [5] the target is unchanged. The assay is described as follows: KvBeta positive modulators, primary screen, biochemical, NADPH fluorescence (AID 623;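 active = NADPH fluorescence slope more negative than the mean of all samples by about 3 SD, 99.7% confidence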;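 note: fluorescence intensity change per second fitted from 20 to 320 s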). The following applies: Recombinant KvBeta, NADPH fluorescence decrease slope, 10 min; at 10 µM; stronger effect = lower value.
Assay [6] has as its target Alpha-2C adrenergic receptor (Homo sapiens) (UniProt P18825). The assay is described as follows: modulators of alpha2C/GIRK thallium flux, primary screen, cell-based, HEK293 alpha2C/GIRK1/2 (AID 624;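 active = fluorescence slope after compound addition differing from the mean of all screened samples at 99.7% confidence, in either direction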;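 note: slope of fluorescence ratio to pre-addition baseline per second over 15 to 24 s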). As to conditions: thallium flux BTC fluorescence, at 10 µM, actives lie on both sides.
Assay [7] can be described thus: inhibitors of Sendai virus-induced IRF3 signaling, primary screen, TLR/RLR signaling modifier project, cell-based, Sendai virus stimulus, luciferase, 10K MLSCN set (AID 602276;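 active = inhibition at or above 50% at 10 µM; inactive = inhibition below 50%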;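 note: firefly luciferase from ISG56 promoter only with Renilla not read in this screen; 0% = Sendai virus plus DMSO and 100% = medium plus DMSO without virus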). As to conditions: HEK293 RL24 IRF3 luciferase reporter, at 10 µM, stronger effect = higher value. In general terms: Reporter assays use an easily measured gene product as a stand-in for the process of interest.

Assay [8] is described as follows: inhibitors of poly I:C-induced TLR3 signaling, primary screen, cell-based, poly I:C stimulus, luciferase, 10K MLSCN set (AID 602277). As to conditions: HEK293-TLR3 RL24 IRF3 luciferase reporter, at 10 µM, stronger effect = higher value.

Structures are written as SMILES. Active and inactive are the calls of the source.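 Rule for the calls, unless noted: active = inhibition of the reporter signal at or above 50%; inactive = inhibition below 50%.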

Voltage-gated potassium channel subunit beta-2 (Rattus norvegicus), sequence (P62483 whole entry, looked up): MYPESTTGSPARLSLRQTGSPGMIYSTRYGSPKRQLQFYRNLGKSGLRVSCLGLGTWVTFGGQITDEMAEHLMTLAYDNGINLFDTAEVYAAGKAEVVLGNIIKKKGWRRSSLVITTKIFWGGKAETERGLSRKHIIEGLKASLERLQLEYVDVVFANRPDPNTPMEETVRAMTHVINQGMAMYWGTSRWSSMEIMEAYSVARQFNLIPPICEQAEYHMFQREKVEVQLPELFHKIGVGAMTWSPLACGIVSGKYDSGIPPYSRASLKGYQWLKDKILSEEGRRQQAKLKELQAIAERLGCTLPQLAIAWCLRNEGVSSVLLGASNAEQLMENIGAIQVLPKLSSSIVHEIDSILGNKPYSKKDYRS
Alpha-2C adrenergic receptor (Homo sapiens), sequence (P18825 whole entry, looked up): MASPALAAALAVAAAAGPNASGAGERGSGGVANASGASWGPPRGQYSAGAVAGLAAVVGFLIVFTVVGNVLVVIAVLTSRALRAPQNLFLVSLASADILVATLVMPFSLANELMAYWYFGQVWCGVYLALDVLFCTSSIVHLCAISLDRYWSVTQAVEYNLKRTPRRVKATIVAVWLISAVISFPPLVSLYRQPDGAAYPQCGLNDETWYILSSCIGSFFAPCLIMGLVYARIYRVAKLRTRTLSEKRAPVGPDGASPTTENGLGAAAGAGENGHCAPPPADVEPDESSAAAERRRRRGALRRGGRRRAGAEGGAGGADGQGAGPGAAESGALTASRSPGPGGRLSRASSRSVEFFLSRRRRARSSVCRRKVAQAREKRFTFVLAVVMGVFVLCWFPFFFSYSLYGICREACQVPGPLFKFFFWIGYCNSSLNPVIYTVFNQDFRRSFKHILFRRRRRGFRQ

By inhibition is commonly meant the drop in the measured response relative to a control, in per cent. `O=C(CCCC(=O)OCC(=O)NC1CCCC1)Nc1ccccn1`: the cell count in assay [1] was found to be 463. The inhibition was 2.6% (inactive) in assay [1], -130% (inactive) in assay [3], 14% (inactive) in assay [7] and 17.5% (inactive) in assay [8]. Besides, the inhibition of aggregation in assay [2] is 1.1% (inactive). Also, the results for the nuclei count in assay [2] and in assay [3] were 113% and 179%, respectively. Further, the fluorescence slope in assay [4] was -0.6 (inactive). The NADPH fluorescence slope in assay [5] was -4.5e-05 (inactive). Also, the slope in assay [6] was 0.00354 (inactive).

For the compound `N#Cc1nc(-c2ccco2)oc1NCCc1ccccc1`, the cell count in assay [1] was found to be 686. Further, the inhibition in assay [1] was -7.5% (inactive); in assay [3], -3% (inactive); in assay [7] it was -33.8% (inactive); in assay [8] it was -56.1% (inactive). In addition, the inhibition of aggregation in assay [2] is -10.1% (inactive). The nuclei count in assay [2] stood at 88.8%; in assay [3], 107%. Also, the fluorescence slope in assay [4] was -0.463 (inactive). Moreover, in assay [5], the NADPH fluorescence slope was -4.3e-05 (inactive). Further, the slope in assay [6] is 0.0039 (inactive).

Take `Cc1ccc(C)c(S(=O)(=O)NCc2cccnc2)c1`: in assay [1], the cell count is 597. The inhibition was -0.6% (inactive) in assay [1], -89.8% (inactive) in assay [3], 141% (active) in assay [7] and 100% (active) in assay [8]. Also, the inhibition of aggregation in assay [2] was -6.9% (inactive). Further, the nuclei count in assay [2] turned out to be 114%; in assay [3] it was 119%. In assay [4], the fluorescence slope was -0.467 (inactive). In addition, in assay [5], the NADPH fluorescence slope was -5.5e-05 (inactive). In addition, in assay [6], the slope is 0.00658 (inactive).

In the case of `O=C(NCCN1CCCCCC1)c1ccc(CS(=O)(=O)c2ccc(Br)cc2)o1`, the cell count in assay [1] was determined as 591. The inhibition in assay [1] is -0.5% (inactive); in assay [3], -63.4% (inactive); in assay [7], -15.7% (inactive); in assay [8] it was 16.4% (inactive). In assay [2], the inhibition of aggregation is -28.3% (inactive). Besides, the nuclei count in assay [2] was found to be 98.6%; in assay [3] it was 103%. The fluorescence slope in assay [4] is -0.445 (inactive). Also, the NADPH fluorescence slope in assay [5] was 1.2e-05 (inactive). For the same compound, the slope in assay [6] was 0.00438 (inactive).

As for `O=C(NCCN1C(=O)C2C3C=CC(C3)C2C1=O)Nc1ccccn1` (centres undefined), the cell count in assay [1] was determined as 635. Further, the inhibition in assay [1] is 0.8% (inactive); in assay [3], -12.9% (inactive); in assay [7], 7.16% (inactive); in assay [8], 16.9% (inactive). Also, in assay [2], the inhibition of aggregation was 12.9% (inactive). Moreover, the nuclei count in assay [2] worked out at 72.4%; in assay [3] it was 108%. Also, in assay [4], the fluorescence slope is -0.603 (inactive). The NADPH fluorescence slope in assay [5] was 1.9e-05 (inactive). Also, the slope in assay [6] is 0.00714 (inactive).

`COc1ccc(NC(=O)COc2ccccc2)c(OC)c1`: the cell count in assay [1] came out at 404. Further, the inhibition in assay [1] was 8.8% (inactive); in assay [3], 1.1% (inactive); in assay [7] it was -32.8% (inactive); in assay [8], -89.1% (inactive). The inhibition of aggregation in assay [2] is -15.2% (inactive). Moreover, the figures for the nuclei count in assay [2] and in assay [3] were 106% and 108%, respectively. For the same compound, the fluorescence slope in assay [4] is -0.418 (inactive). Besides, the NADPH fluorescence slope in assay [5] is -4.6e-05 (inactive). Also, in assay [6], the slope was 0.00449 (inactive).

Consider `CC(CCc1ccccc1)NC(=O)CSc1nc(N)cc(N)n1` (centres undefined), for which the cell count in assay [1] came out at 253. The inhibition was -6% (inactive) in assay [1], -41.5% (inactive) in assay [3], 8.76% (inactive) in assay [7] and 10.6% (inactive) in assay [8]. For the same compound, the inhibition of aggregation in assay [2] is -23.7% (inactive). Besides, the nuclei count in assay [2] was found to be 10.8%; in assay [3], 99.2%. For the same compound, the fluorescence slope in assay [4] is -0.483 (inactive). For the same compound, the NADPH fluorescence slope in assay [5] was -4.4e-05 (inactive). The slope in assay [6] is 0.00545 (inactive).

With `COCCCN(C(C)=O)c1nc(-c2ccccc2)cs1`, the cell count in assay [1] was found to be 472. Moreover, the inhibition was -6.3% (inactive) in assay [1], 6% (inactive) in assay [3], -31.3% (inactive) in assay [7] and -75% (inactive) in assay [8]. Moreover, in assay [2], the inhibition of aggregation was -6% (inactive). The values for the nuclei count in assay [2] and in assay [3] were 90.9% and 114%, respectively. In addition, the fluorescence slope in assay [4] was -0.533 (inactive). In addition, the NADPH fluorescence slope in assay [5] is -3.7e-05 (inactive). The slope in assay [6] is 0.00569 (inactive).

For `Cc1ccc(Cn2c(=N)c(C(=O)NCc3ccco3)cc3c(=O)n4ccccc4nc32)cc1`, in assay [1], the cell count came to 491. In addition, the inhibition is 1.5% (inactive) in assay [1], -83% (inactive) in assay [3], -2.87% (inactive) in assay [7] and 10.3% (inactive) in assay [8]. Besides, the inhibition of aggregation in assay [2] was -19.4% (inactive). For the same compound, the nuclei count in assay [2] came out at 95.7%; in assay [3], 106%. In assay [4], the fluorescence slope is -0.279 (inactive). The NADPH fluorescence slope in assay [5] is -5.9e-05 (inactive). For the same compound, the slope in assay [6] was 0.00216 (inactive).

For `O=C(c1ccco1)N1CCN(C2=NS(=O)(=O)c3ccccc32)CC1`, the cell count in assay [1] was 596. Further, the inhibition in assay [1] is -18.6% (inactive); in assay [3], -3% (inactive); in assay [7] it was 4.61% (inactive); in assay [8], 31.2% (inactive). The inhibition of aggregation in assay [2] was -11.3% (inactive). Moreover, the nuclei count in assay [2] was 105%; in assay [3] it was 104%. Also, the fluorescence slope in assay [4] is -0.463 (inactive). Further, in assay [5], the NADPH fluorescence slope was -1.3e-05 (inactive). Moreover, in assay [6], the slope was 0.00424 (inactive).

Regarding `CCc1nnc(NC(=O)CSc2nnc3scc(-c4ccc(C)cc4)n23)s1`, the cell count in assay [1] came to 684. Further, the inhibition was -32.6% (inactive) in assay [1], -5.3% (inactive) in assay [3], 14.5% (inactive) in assay [7] and 14.2% (inactive) in assay [8]. Further, the inhibition of aggregation in assay [2] is 9.1% (inactive). Further, the nuclei count came to 96.5% in assay [2] and 104% in assay [3]. Moreover, the fluorescence slope in assay [4] was -0.504 (inactive). The NADPH fluorescence slope in assay [5] is -0.000345 (inactive). For the same compound, the slope in assay [6] is 0.00638 (inactive).

On to `CCCCN(CCCC)CCn1cnc2c([nH]c3ccc(OC)cc32)c1=O`, for which, in assay [1], the cell count was 569. Besides, the inhibition is -7.1% (inactive) in assay [1], -65.8% (inactive) in assay [3], 4.54% (inactive) in assay [7] and 30.7% (inactive) in assay [8]. Moreover, the inhibition of aggregation in assay [2] is 0.2% (inactive). The figures for the nuclei count in assay [2] and in assay [3] were 85.8% and 105%, respectively. In addition, the fluorescence slope in assay [4] is -0.536 (inactive). Further, the NADPH fluorescence slope in assay [5] was -1.1e-05 (inactive). For the same compound, the slope in assay [6] was 0.00685 (inactive).

Turning to `O=C(C1CCC(CNc2c(N3CCCCC3)c(=O)c2=O)CC1)N1CCc2ccccc2C1` (centres undefined), in assay [1], the cell count amounted to 557. The inhibition in assay [1] is 8.9% (inactive); in assay [3], 44% (inactive); in assay [7], 8.75% (inactive); in assay [8], 33.5% (inactive). For the same compound, the inhibition of aggregation in assay [2] is -6.5% (inactive). Further, the results for the nuclei count in assay [2] and in assay [3] were 95.1% and 97.9%, respectively. In assay [4], the fluorescence slope is -0.51 (inactive). The NADPH fluorescence slope in assay [5] was -1.9e-05 (inactive). In addition, the slope in assay [6] is 0.00576 (inactive).

As to `CSCCC(C(=O)Nc1ccc2c(c1)OCO2)N1C(=O)c2ccccc2C1=O` (centres undefined), the cell count in assay [1] amounted to 632. Also, the inhibition was 3.8% (inactive) in assay [1], -138% (inactive) in assay [3], 9.29% (inactive) in assay [7] and 22% (inactive) in assay [8]. Besides, the inhibition of aggregation in assay [2] is -16.3% (inactive). Besides, the nuclei count in assay [2] amounted to 96.3%; in assay [3], 107%. Besides, in assay [4], the fluorescence slope was -0.61 (inactive). Moreover, in assay [5], the NADPH fluorescence slope was -7.2e-06 (inactive). Moreover, in assay [6], the slope was 0.006 (inactive).

These data come from PubChem BioAssay.
